# Results reported in publication PMC5540273 (PLoS ONE, 2017).
# Tested on: TRKB
# Conditions: concentration: 1 μM,replicates: in singlicate; n = 1
# 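Further: KINOMEscan kinase panel screen.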
row,SMILES,%Inh [%]
1,CN(c1cccc(CNc2nc(Nc3ccc4c(c3)CC(=O)N4)ncc2C(F)(F)F)c1)S(C)(=O)=O,93.5
2,CC(=O)Nc1ccc(-c2cc3ncnc(SCC(=O)O)c3s2)cc1,0
3,COc1cccc(OC)c1C(=O)Nc1cccc(-c2nn3ccccc3c2-c2ccnc(Nc3cccc(F)c3)n2)c1 [GSK361065],0
4,CC(C(=O)NC1CCN(c2ccnc(Nc3ccc(F)cc3)n2)C1)c1ccc(Cl)cc1 (centres unmarked) [GSK1379713],11
5,Cc1ccc(CC(=O)N2CCc3cc(-c4cn(C)c5ncnc(N)c45)ccc32)cc1 [GSK2634758],34
6,Cl.Nc1n[nH]c2cc(-c3ccccn3)ccc12 [GSK2189892],0
7,Cl.c1ccc(Oc2ccc(Nc3ccnc4cc(-c5ccc(CN6CCNCC6)o5)ccc34)cc2)nc1 [GW567142],0
8,c1ccc(Oc2ccc(Nc3ccnc4ccc(-c5ccccn5)cc34)cc2)cc1 [GW407034],15
9,COc1cccc(C2=C(Nc3cccc(Cl)c3)C(=O)NC2=O)c1 [SB-341556],36
10,C[C@@H](Oc1cc(-n2cnc3cc(-c4cnn(C)c4)ccc32)sc1C(N)=O)c1ccccc1Cl [GSK580432],73
11,O=C(Nc1n[nH]c2cc(-c3ccco3)ccc12)C1CC1 [SB-737447],19
12,COc1cc2nccc(Nc3ccc(Oc4ccccc4)cc3)c2cc1OC.Cl [GI261656],6
13,CN(c1ccccc1CNc1nc(Nc2ccc3c(c2)CC(=O)N3)ncc1C(F)(F)F)S(C)(=O)=O,94.7
14,N#Cc1cccc(C(=O)NC2CCN(c3ccnc(Nc4ccc(F)cc4)n3)C2)c1 (centres unmarked) [GSK1379708],8
15,COc1cccc(CNC(=O)NC2CCN(c3ccnc(Nc4cc(OC)c(OC)c(OC)c4)n3)C2)c1 (centres unmarked) [GSK1379765],7
16,Cc1ccc2c(-c3ccnc(Nc4ccc(C(F)(F)F)cc4)n3)cnn2n1 [GW819776],0
17,O=C(Nc1ccc(Oc2ccc3nc(NC(=O)C4CC4)cn3n2)c(F)c1)c1cccn(-c2ccccc2)c1=O,80
18,CS(=O)(=O)Nc1ccc(-c2ccnc3[nH]ccc23)cc1 [GSK993273],48
19,CNC(=O)c1ccccc1Nc1nc(Nc2cccc(CS(C)(=O)=O)c2)ncc1C.O=CO [GSK1520489],91.1

row,SMILES,%Inh [%]
1,O=C(Nc1cccc(C(F)(F)F)c1)c1cccc(Oc2ccc3nccn3n2)c1,22
2,COC(=O)Nc1nc2cc(Oc3ccc(NC(=O)Nc4cc(C(F)(F)F)ccc4Cl)cc3)ccc2[nH]1.Cl [GW697465],99.7
3,CC(C)c1nc(-c2cccc(NS(=O)(=O)c3ccccc3)c2)c(-c2ccnc(Nc3ccc4c(c3)CN(C)CC4)n2)s1 [GSK1649598],41
4,CC(=O)Nc1nc2cnc(Nc3cc(NC(=O)c4cccc(CC(C)(C)C#N)c4)ccc3C)nc2s1,0
5,CCn1c(-c2nonc2N)nc2cncc(CNC3CCNCC3)c21.Cl [SB-747651],43
6,CC(C)S(=O)(=O)N1CCN(Cc2ccc3c(c2)nc(NC(=O)c2ccsc2)n3C[C@H](O)c2ccccc2)CC1 [GW635815],94.2
7,COc1cc2ncn(-c3cc(OCC4CCCCC4)c(C(N)=O)s3)c2cc1OC [GSK204559],0
8,NC(=O)c1ccc(-c2cc3ncnc(SCC(=O)O)c3s2)cc1,35
9,COc1ccc(Nc2nccc(N3CCC(NC(=O)c4cccc(C#N)c4)C3)n2)cc1 (centres unmarked) [GSK1379730],14
10,CCOC(=O)N1CCC(n2cnc(-c3ccc(F)cc3)c2-c2ccnc(N)n2)CC1 [SB-219952],34
11,CCN1CCN(CCCC(=O)Nc2n[nH]c3nc(-c4ccc(O)cc4)c(Br)cc23)CC1 [SB-731579],2
12,CC(=O)c1c(-c2ccncc2)[nH]c(-c2ccncc2)c1C [GW493036],0
13,O=c1[nH]cc(-c2ccc(O)cc2)c2sc(-c3ccncc3)cc12 [GSK1033723],0
14,C[C@@H]1CCN(C(=O)N2CCCC2)C[C@@H]1N(C)c1ncnc2[nH]ccc12,55
15,CCn1c(-c2nonc2N)nc2cncc(Br)c21 [SB-738004],20
16,Cc1n[nH]c2cc(Nc3ccnc(Nc4cccc(CN5CCOCC5)c4)n3)ccc12 [GW682569],60
17,O=C(NOCC1CC1)c1cc(Br)c(F)c(F)c1Nc1ccc(I)cc1Cl,20
18,Cn1cc(-c2cccc3c(N)c(C(N)=O)nnc23)cn1,0

# Tested on: T1, TRKC
# T1 construct: gene NTRK3
# Conditions: concentration: 1 μM,replicates: in singlicate; n = 1
row,SMILES,%Inh [%]
1,CN(c1cccc(CNc2nc(Nc3ccc4c(c3)CC(=O)N4)ncc2C(F)(F)F)c1)S(C)(=O)=O,79
2,CC(=O)Nc1ccc(-c2cc3ncnc(SCC(=O)O)c3s2)cc1,0
3,COc1cccc(OC)c1C(=O)Nc1cccc(-c2nn3ccccc3c2-c2ccnc(Nc3cccc(F)c3)n2)c1 [GSK361065],0
4,CC(C(=O)NC1CCN(c2ccnc(Nc3ccc(F)cc3)n2)C1)c1ccc(Cl)cc1 (centres unmarked) [GSK1379713],0
5,Cc1ccc(CC(=O)N2CCc3cc(-c4cn(C)c5ncnc(N)c45)ccc32)cc1 [GSK2634758],29
6,Cl.Nc1n[nH]c2cc(-c3ccccn3)ccc12 [GSK2189892],0
7,Cl.c1ccc(Oc2ccc(Nc3ccnc4cc(-c5ccc(CN6CCNCC6)o5)ccc34)cc2)nc1 [GW567142],15
8,c1ccc(Oc2ccc(Nc3ccnc4ccc(-c5ccccn5)cc34)cc2)cc1 [GW407034],9
9,COc1cccc(C2=C(Nc3cccc(Cl)c3)C(=O)NC2=O)c1 [SB-341556],19
10,C[C@@H](Oc1cc(-n2cnc3cc(-c4cnn(C)c4)ccc32)sc1C(N)=O)c1ccccc1Cl [GSK580432],50
11,O=C(Nc1n[nH]c2cc(-c3ccco3)ccc12)C1CC1 [SB-737447],32
12,COc1cc2nccc(Nc3ccc(Oc4ccccc4)cc3)c2cc1OC.Cl [GI261656],6
13,CN(c1ccccc1CNc1nc(Nc2ccc3c(c2)CC(=O)N3)ncc1C(F)(F)F)S(C)(=O)=O,89
14,N#Cc1cccc(C(=O)NC2CCN(c3ccnc(Nc4ccc(F)cc4)n3)C2)c1 (centres unmarked) [GSK1379708],28
15,COc1cccc(CNC(=O)NC2CCN(c3ccnc(Nc4cc(OC)c(OC)c(OC)c4)n3)C2)c1 (centres unmarked) [GSK1379765],55
16,Cc1ccc2c(-c3ccnc(Nc4ccc(C(F)(F)F)cc4)n3)cnn2n1 [GW819776],0
17,O=C(Nc1ccc(Oc2ccc3nc(NC(=O)C4CC4)cn3n2)c(F)c1)c1cccn(-c2ccccc2)c1=O,20
18,CS(=O)(=O)Nc1ccc(-c2ccnc3[nH]ccc23)cc1 [GSK993273],39
19,CNC(=O)c1ccccc1Nc1nc(Nc2cccc(CS(C)(=O)=O)c2)ncc1C.O=CO [GSK1520489],97.4

row,SMILES,%Inh [%]
1,O=C(Nc1cccc(C(F)(F)F)c1)c1cccc(Oc2ccc3nccn3n2)c1,50
2,COC(=O)Nc1nc2cc(Oc3ccc(NC(=O)Nc4cc(C(F)(F)F)ccc4Cl)cc3)ccc2[nH]1.Cl [GW697465],99.8
3,CC(C)c1nc(-c2cccc(NS(=O)(=O)c3ccccc3)c2)c(-c2ccnc(Nc3ccc4c(c3)CN(C)CC4)n2)s1 [GSK1649598],0
4,CC(=O)Nc1nc2cnc(Nc3cc(NC(=O)c4cccc(CC(C)(C)C#N)c4)ccc3C)nc2s1,7
5,CCn1c(-c2nonc2N)nc2cncc(CNC3CCNCC3)c21.Cl [SB-747651],24
6,CC(C)S(=O)(=O)N1CCN(Cc2ccc3c(c2)nc(NC(=O)c2ccsc2)n3C[C@H](O)c2ccccc2)CC1 [GW635815],95.5
7,COc1cc2ncn(-c3cc(OCC4CCCCC4)c(C(N)=O)s3)c2cc1OC [GSK204559],0
8,NC(=O)c1ccc(-c2cc3ncnc(SCC(=O)O)c3s2)cc1,0
9,COc1ccc(Nc2nccc(N3CCC(NC(=O)c4cccc(C#N)c4)C3)n2)cc1 (centres unmarked) [GSK1379730],43
10,CCOC(=O)N1CCC(n2cnc(-c3ccc(F)cc3)c2-c2ccnc(N)n2)CC1 [SB-219952],24
11,CCN1CCN(CCCC(=O)Nc2n[nH]c3nc(-c4ccc(O)cc4)c(Br)cc23)CC1 [SB-731579],0
12,CC(=O)c1c(-c2ccncc2)[nH]c(-c2ccncc2)c1C [GW493036],0
13,O=c1[nH]cc(-c2ccc(O)cc2)c2sc(-c3ccncc3)cc12 [GSK1033723],14
14,C[C@@H]1CCN(C(=O)N2CCCC2)C[C@@H]1N(C)c1ncnc2[nH]ccc12,26
15,CCn1c(-c2nonc2N)nc2cncc(Br)c21 [SB-738004],44
16,Cc1n[nH]c2cc(Nc3ccnc(Nc4cccc(CN5CCOCC5)c4)n3)ccc12 [GW682569],45
17,O=C(NOCC1CC1)c1cc(Br)c(F)c(F)c1Nc1ccc(I)cc1Cl,0
18,Cn1cc(-c2cccc3c(N)c(C(N)=O)nnc23)cn1,0
